Screens (PubChem)
PLK1 PBD inh: inhibitors of human PLK1 polo-box domain binding; P53350; Plk1 PBD binding of FITC phosphopeptide, fluorescence polarization; Potency, µM, for the others: max response, negative = inhibition, most hits filed as inhibitors; 360,000 tested, 2.8% active; AID 720504; also: series mostly up to about 57 µM; % is scaled to controls: 0 for no effect and ±100 for the full control effect; nearly all actives have a fitted effect of over 65% in size
Target sequence (P53350 whole entry, looked up, the tested form may be a part): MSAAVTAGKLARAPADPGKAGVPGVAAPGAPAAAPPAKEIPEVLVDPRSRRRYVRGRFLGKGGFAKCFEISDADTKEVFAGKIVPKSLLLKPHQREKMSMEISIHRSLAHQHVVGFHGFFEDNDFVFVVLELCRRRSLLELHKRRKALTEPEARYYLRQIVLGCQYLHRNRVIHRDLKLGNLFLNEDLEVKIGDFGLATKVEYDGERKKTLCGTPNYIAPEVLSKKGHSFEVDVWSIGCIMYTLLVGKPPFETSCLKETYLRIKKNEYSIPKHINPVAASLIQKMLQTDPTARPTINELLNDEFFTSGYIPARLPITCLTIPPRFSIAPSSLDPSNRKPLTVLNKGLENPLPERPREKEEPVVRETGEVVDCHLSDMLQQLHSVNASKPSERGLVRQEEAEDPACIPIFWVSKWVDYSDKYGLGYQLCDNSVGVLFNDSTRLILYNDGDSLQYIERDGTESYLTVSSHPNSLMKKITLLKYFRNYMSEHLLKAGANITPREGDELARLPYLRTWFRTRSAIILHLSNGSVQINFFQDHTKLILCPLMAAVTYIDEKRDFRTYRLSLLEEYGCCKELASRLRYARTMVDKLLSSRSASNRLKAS
USP1 inh: USP1/UAF1 (human) deubiquitinase inhibition; recombinant USP1/UAF1, Ub-Rhodamine cleavage fluorescence; Potency, µM (series often up to 57.1 µM), inactives show top-dose activity change, negative = inhibition, usual class: inhibitors; 390,000 tested, 0.23% active; AID 743255; also: % is scaled to controls: 0 for no effect and ±100 for the full control effect; nearly all actives have a fitted effect of over 60% in size
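In this screen, compounds sit with the deubiquitinase complex (1nM) for 15 min at room temperature before Ub-Rho is added at 150nM final. Fluorescence rise is then followed for 6 reads every 60 seconds.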
PTAP TSG101 blk: blocks PTAP/TSG101 interaction to inhibit HIV-1 budding; Fluorescence polarization, FITC-PTAP peptide / Tsg101 binding; Q99816; Potency, µM (doses to about 115 µM), for inactives: at the highest dose activity change, negative = inhibition, actives largely listed as inhibitors; AID 493005; 340,000 tested, under 10 active; active = well fitted inhibition curve with a large enough effect in the main read-out, with a control signal flat, not every such curve was filed as active; inconclusive = small, poorly fitted or top-dose-only effect, or effect the other way, or a change in a side signal; inactive = no such curve, though single readings can be large or run the other way; also: % of control where 0% means no effect
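Tsg101 binding domain (10 uM final) was mixed with compound and a FITC-labeled PTAP peptide (50 nM final) in HEPES pH 7.5 buffer with NaCl, Tween 20, EDTA and TCEP; fluorescence polarization was read after 20 min at r.t.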
KAT2A inh: blocks human GCN5L2 histone acetyltransferase. Q92830. GCN5L2 HAT assay, ThioGlo1 CoA-SH fluorescence. Potency, µM (highest dose often 58.9 µM), without a hit: at the top dose activity change, negative = inhibition, usual class: inhibitors. 390,000 tested, 0.21% active; also: % is scaled to controls: 0 for no effect and ±100 for the full control effect
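Compounds, pin-transferred from DMSO stocks, meet 20nM GCN5L2 for 15 min before the reaction begins with H3(1-25) peptide (75uM) and acetyl-CoA (70uM). Thiol-reactive ThioGlo1 reports CoA release over 20 min at room temperature.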
VDR inh: vitamin D3 receptor (human) inhibition; P11473; VDR-SRC2-3 peptide fluorescence polarization, 2 h; Potency, µM, for inactives: max response, negative = inhibition, usual class: inhibitors; 400,000 tested, 0.93% active; AID 504847; also: % is scaled to controls: 0 for no effect and ±100 for the full control effect
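Fluorescence polarization assay measuring small-molecule disruption of VDR binding to the coregulator peptide SRC2-3. Compounds were pin-transferred (23 nl) into the reagent mix and incubated 2 h at room temperature before reading.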
VDR inh confirm: inhibits human vitamin D receptor, primary hit validation. shares compounds with VDR inh. VDR-coactivator inhibition assay, qHTS confirmation. Potency, µM, most hits filed as inhibitors. 840 tested, 89% active. AID 602199
VDR FP: blocks human VDR-coactivator binding in fluorescein assay. shares compounds with VDR inh. VDR-coactivator binding, fluorescein fluorescence polarization. Potency, µM (top dose mostly 57.1 µM), for inactives: top-dose activity change, negative = inhibition, usual class: inhibitors. 840 tested, 48% active
VDR bla: inhibits human VDR in beta-lactamase reporter cells; shares compounds with VDR inh; VDR beta-lactamase reporter cells, FRET ratio; cells co-treated with VDR agonist LG190178; Potency, µM (highest dose often 46.1 µM), without a hit: top-dose activity change, negative = inhibition, usual class: inhibitors; 840 tested, 23% active; AID 602202; also: % is scaled to controls: 0 for no effect and ±100 for the full control effect
VDR viability: cell toxicity, VDR inhibitor hit counter-screen; shares compounds with VDR inh; cytotoxicity counter-screen, cell viability, qHTS; Potency, µM (doses to about 48.3 µM), for the others: at the highest dose activity change, negative = cytotoxicity, actives largely listed as cytotoxic; 840 tested, 18% active;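 also: plate controls were DMSO for no effect and high-concentration cycloheximide for full effect; nearly all actives have a fitted effect of over 75% in size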
TbPYK confirm: confirmation of Trypanosoma brucei pyruvate kinase inhibitors. shares compounds with PLK1 PBD inh. recombinant TbPYK, Kinase-Glo ATP luminescence. Potency, µM (titrated, usually from 76.9 µM), inactives show at the highest dose activity change, negative = inhibition, usual class: inhibitors. 890 tested, 67% active; also: % is scaled to controls: 0 for no effect and ±100 for the full control effect; nearly all actives have a fitted effect of over 70% in size
TbPYK orthogonal: orthogonal confirmation of Trypanosoma brucei pyruvate kinase inhibitors; Potency, µM (series often up to 76.9 µM), for the others: at the top dose activity change, negative = inhibition, most hits filed as inhibitors; recombinant TbPYK, ADP-Glo luminescence, 60 min; 890 tested, 62% active; AID 720584; shares compounds with PLK1 PBD inh; also: % is scaled to controls: 0 for no effect and ±100 for the full control effect; nearly all actives have a fitted effect of over 75% in size
* marks the source's active call; other numbers are inactive results; ? = inconclusive; . = no result given. Shown are actives, neighbours in structure and some others; about 3% of the full set was active somewhere. Unless noted, calls follow the shape of the dose curve; as a rule, active = well fitted curve in the direction sought with a large enough effect; inconclusive = small, poorly fitted or top-dose-only effect, or another doubt; inactive = no such curve, though single readings can be large; an effect the other way counts as inactive or inconclusive. Potency is read from the fitted curve at half-maximal effect.

SMILES	PLK1 PBD inh	USP1 inh	PTAP TSG101 blk	KAT2A inh	VDR inh	TbPYK confirm	TbPYK orthogonal	others
CN1CCN(NC(=O)c2cc(-c3cccc(Cl)c3)nc3ccccc23)CC1	1%	-18%	-1%	-9%	8%	.	.
O=C(c1ccco1)N1CCC2(CC1)CN(c1ccccn1)C2	.	.	.	-7%	-7%	.	.
Cc1ccc(CCNC(=O)C2CCCN(C(=O)c3cc4sccc4n3C)C2)cc1 (stereo unspecified)	-9%	2%	-6%	-5%	-3%	2.5µM*	10µM*
COc1ccc(SCCc2ccncc2)cc1	-27%	0%	-2%	2%	-8%	.	.
Fc1ccc(-c2onc3ccc(C4OCCO4)cc23)cc1	-12%	-8%	0%	-2%	15%	.	.
COc1ccccc1NC(=O)C1CCCN(c2nnc(C)c3c(C)n(-c4ccccc4)nc23)C1 (stereo unspecified)	.	-5%	.	-9%	6%	.	.
CCOC(=O)c1nn(-c2ccccc2C)c(=O)c2c(N)scc12	-14%	?	-6%	-27%	35µM*	.	.	VDR inh confirm=?;VDR FP=?;VDR bla=21%;VDR viability=-27%
Cc1ccc2oc(C(=O)Nc3sc4c(c3C(=O)NCc3ccccc3)CCCC4)cc(=O)c2c1	.	-26%	.	-6%	9%	.	.
COc1cccc(OCc2cc(C3Nc4ccccc4C(=O)N3Cc3ccco3)ccc2OC)c1 (stereo unspecified)	-5%	-23%	-4%	-17%	-13%	.	.
NC(=O)CN1C(=O)/C(=c2\sc3nc(=O)c(Cc4ccccc4)nn3c2=O)c2ccccc21	6µM*	-13%	1%	-15%	?	28µM*	16µM*
COc1ccc2cc(C(=O)C3CCCN(C(=O)c4cccnc4)C3)ccc2c1 (stereo unspecified)	0%	-27%	-6%	-2%	17%	.	.
CCOc1cc(/C=C2\SC(=N)N(c3nccs3)C2=O)ccc1OCCN1CCOCC1	-10%	-19%	-1%	-10%	-5%	?	?
O=C(CCc1ccccc1)OCCN1CCOCC1	0%	-15%	1%	2%	13%	.	.
CC1(C)OC(=O)C(=Cc2ccc(-c3ccc(S(N)(=O)=O)cc3)o2)C(=O)O1	1.3µM*	-24%	-4%	?	79µM*	13µM*	16µM*
CCc1nnc(NC(=O)c2nc(SCc3ccccc3F)ncc2Cl)s1	.	-3%	.	-15%	4%	.	.
COc1cc(/C=C2/C(=O)c3cccc([N+](=O)[O-])c3C2=O)c(Br)cc1O	1.5µM*	?	-10%	?	20µM*	25µM*	-17%	VDR inh confirm=7.5*;VDR FP=3.2µM*;VDR bla=?;VDR viability=?
CC1=C2C3OC(=O)C(C)C3CCC2(C)C=C(Cl)C1=O (stereo unspecified)	1%	-2%	.	.	.	.	.
O=C(/C=C/c1ccccc1Cl)c1cccnc1	?	-3%	-1%	-8%	45µM*	.	.	VDR inh confirm=6.7*;VDR FP=?;VDR bla=?;VDR viability=?
COc1cc(N=c2ssnc2Cl)cc(OC)c1	1.7µM*	-21%	-1%	22µM*	20µM*	4µM*	5µM*
O=S(=O)(c1ccc2oc(=S)[nH]c2c1)N1CCCCC1	-23%	-20%	-5%	-17%	-4%	.	.
COc1ccc(/C=C2/C(=O)N(c3c(F)c(F)c(F)c(F)c3F)N=C2C)cc1	6.7µM*	-20%	-7%	-26%	50µM*	.	.	VDR inh confirm=?;VDR FP=18µM*;VDR bla=15%;VDR viability=22%
CCOc1ccc(-n2c(SCc3ccc([N+](=O)[O-])cc3)nnc2-c2ccccc2)cc1	5%	-23%	21%	-5%	0%	11µM*	8.9µM*
CSc1nnc(NC(=O)c2nc(S(=O)(=O)Cc3ccccc3F)ncc2Cl)s1	?	-12%	3%	-5%	20µM*	.	.	VDR inh confirm=6*;VDR FP=7.9µM*;VDR bla=7.3µM*;VDR viability=11µM*
COC(=O)c1ccccc1NC(=O)NCc1ccc2c(c1)CCN2C(=O)c1ccccc1	.	-8%	.	-6%	11%	.	.
COc1cc(/C=C2\C(=O)ON=C2c2ccc(Cl)cc2)ccc1O	?	-15%	0%	.	?	.	.	VDR inh confirm=7.1*;VDR FP=?;VDR bla=?;VDR viability=-11%
SMILES	PLK1 PBD inh	USP1 inh	PTAP TSG101 blk	KAT2A inh	VDR inh	TbPYK confirm	TbPYK orthogonal	others
Cn1c(N)c(C(=O)Nc2ccc(-c3ccccc3)cc2)sc1=S	15µM*	-17%	-5%	-21%	?	.	.	VDR inh confirm=18*;VDR FP=22µM*;VDR bla=?;VDR viability=?
NC(=O)COc1ccc(C(=O)/C=C2/C(=O)Nc3ccccc32)cc1	?	-30%	-3%	3%	?	.	.	VDR inh confirm=?;VDR FP=?;VDR bla=24%;VDR viability=19%
O=C(c1cccs1)c1no[n+]([O-])c1C(=O)c1cccs1	?	-16%	0%	0%	45µM*	.	.	VDR inh confirm=6.3*;VDR FP=3.5µM*;VDR bla=2.6µM*;VDR viability=3µM*
CCc1ccc2[nH]c(C(=O)Nc3ccc4c(c3)OCO4)cc2c1	-17%	-12%	-1%	-2%	-20%	.	.
CCc1cccc(NC(=O)Cn2c(=O)n(CCC(=O)NCc3ccccc3Cl)c(=O)c3sccc32)c1	.	?	.	2%	-4%	.	.
CC1CCCC(NC(=O)c2cccc(S(=O)(=O)N3CCOCC3)c2)C1C (stereo unspecified)	-2%	8%	.	.	.	.	.
c1cncc(Nc2nc(-c3cccs3)cs2)c1	19µM*	-10%	-2%	-14%	?	-21%	?
N#CC1=C2SCN(c3ccc(F)cc3)CN2C(=O)CC1c1cccc(F)c1 (stereo unspecified)	27µM*	-12%	7%	-19%	?	4µM*	2µM*
Cc1ccc(-n2nnnc2C(Cl)(Cl)c2nnnn2-c2ccc(C)cc2)cc1	1.1µM*	-18%	-1%	-7%	6.3µM*	1.6µM*	2.2µM*	VDR inh confirm=3.4*;VDR FP=?;VDR bla=?;VDR viability=?
CCCc1ccc(C(O)c2ncc(-c3cccc(C)c3)[nH]2)cc1 (stereo unspecified)	4%	.	.	.	.	.	.
